Screens as filed in PubChem.
Rows were chosen to be rich in hits. Some 1.7% of all compounds tested hit in one or more screens of this group.
CHT block = human CHT choline transport inhibition; Q9GZV3; CHT-expressing cells, membrane potential dye, choline response; stronger effect = lower value; B-score at 10 µM; hit rate 0.86% among 310,000; AID 488975;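 active = B-score over 3 SD under the library average, and starting fluorescence ratio not unusually high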;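 also: choline stimulus applied at its EC90 after an EC20 pre-addition; B-score computed on integrated fluorescence ratio after choline addition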
Target sequence (Q9GZV3 whole entry, looked up): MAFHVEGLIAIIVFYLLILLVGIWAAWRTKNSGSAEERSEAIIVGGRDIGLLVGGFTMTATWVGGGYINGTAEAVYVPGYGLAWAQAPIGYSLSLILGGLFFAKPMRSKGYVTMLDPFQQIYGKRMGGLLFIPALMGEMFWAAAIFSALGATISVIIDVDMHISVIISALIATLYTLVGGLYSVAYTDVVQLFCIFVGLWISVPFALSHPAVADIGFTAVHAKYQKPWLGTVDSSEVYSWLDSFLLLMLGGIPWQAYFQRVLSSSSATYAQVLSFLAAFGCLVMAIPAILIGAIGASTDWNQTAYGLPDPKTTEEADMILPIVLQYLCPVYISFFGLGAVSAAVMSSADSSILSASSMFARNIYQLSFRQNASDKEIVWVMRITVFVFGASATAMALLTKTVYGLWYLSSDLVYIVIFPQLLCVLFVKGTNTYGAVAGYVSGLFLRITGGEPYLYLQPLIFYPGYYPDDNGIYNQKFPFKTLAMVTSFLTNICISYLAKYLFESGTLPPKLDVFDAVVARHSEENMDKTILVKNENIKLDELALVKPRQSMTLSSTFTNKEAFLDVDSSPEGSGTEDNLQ
H9c2 TAG inh = inhibitors of triacylglycerol accumulation | H9c2 cells, Nile Red lipid (TAG) fluorescence; cells loaded with 200 µM oleic acid | inhibition, % at 12.5 µM | hit rate 0.66% among 230,000 | AID 651582;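 active = pattern-corrected inhibition of lipid staining of at least 50% with the nuclear-stain viability signal not falling by more than 50%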;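 also: 0% = DMSO wells and 100% = triacsin C control wells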
beta cell repl = inducers of beta-cell replication in MIN6 cells | MIN6 cells proliferation, ATPlite luminescence, 48 h; cells starved in 0.2% serum; 100% = growth in 10% serum | proliferation, % at 10 µM | hit rate 0.29% among 330,000;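 active = compounds whose signal lies at least 3.5 SD above the mean of all wells on their plate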;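 also: 0% = DMSO-treated cells in low-serum medium and 100% = 10% serum control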
CHT PAM = allosteric activators of human choline transporter CHT; Q9GZV3; hit rate 0.49% among 310,000; B-score at 10 µM; CHT-expressing cells, membrane potential dye, choline EC20; stronger effect = higher value; LV-AA mutant CHT in HEK293 cells; AID 488977;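 active = initial fluorescence not abnormally high and integrated response B-score, plate-corrected, over 3 SD above library mean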
CHT block conf = human CHT inhibition, confirmatory screen. shares compounds with CHT block. CHT-expressing cells, choline membrane potential dye; LV-to-AA substituted CHT, HEK293 cells. CHT activity remaining % of control (stronger effect = lower value), % at 10 µM. hit rate 70% among 2,400;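 active = choline transporter activity left, mean of duplicates at 10 µM, below buffer-only control mean minus 3 SD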;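 also: depolarization triggered by choline at its EC90 following an EC20 pre-addition; 0% = hemicholinium-3 full block and 100% = buffer-only control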
HEK293 CHT ctr = counter-screen for CHT inhibitors: effect in parental HEK293 cells; shares compounds with CHT block; hit rate 4% among 2,400; membrane potential ratio readout (active if shifted either direction beyond buffer ±3SD; no single direction) at 10 µM; membrane potential dye, choline response; active = decrease or increase beyond buffer ±3SD; AID 493222;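 also: parental cells lack the transporter so any hit is non-specific; ratio is peak minus trough fluorescence over baseline after EC90 choline challenge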
* marks the source's active call; other numbers are inactive results.

`CCN(C(=O)N1CCOCC1)c1ccccc1C` gave CHT block inactive, H9c2 TAG inh -1.9, beta cell repl -2.0 and CHT PAM inactive.
O=C(O)CC(NC(=O)c1sc2ccccc2c1Cl)c1ccc(OC2CCCC2)cc1 (centres undefined) was read as CHT block -5.17*, H9c2 TAG inh -1.9, beta cell repl -3.7, CHT PAM inactive, CHT block conf 28.0%* and HEK293 CHT ctr inactive.
For CC(=O)C(Sc1nn(C)c(=S)s1)C(=O)Nc1ccccc1 (centres undefined) the results were CHT block -5.39*, beta cell repl -1.4, CHT PAM inactive, CHT block conf 48.7%* and HEK293 CHT ctr inactive.
O=C(Nc1nnc(C2CC2)s1)c1n[nH]c(=O)c2ccccc12 was read as CHT block inactive, H9c2 TAG inh 5.6, beta cell repl -1.9 and CHT PAM inactive.
For O=C(N/N=C\c1ccccc1)c1ccccc1-n1cccc1 the results were CHT block inactive, H9c2 TAG inh 4.5, beta cell repl 1.9 and CHT PAM inactive.
O=C(O)CC(NC(=O)C1c2ccccc2Oc2ccccc21)c1ccc(OC2CCCC2)cc1 (centres undefined) was read as CHT block -5.21*, H9c2 TAG inh -8.5, beta cell repl -3.4, CHT PAM inactive, CHT block conf inactive and HEK293 CHT ctr inactive.
For O=C(CNCc1ccccc1Cl)Nc1ccccc1N1CCCCC1 the results were CHT block inactive, H9c2 TAG inh -16.7, beta cell repl -2.7 and CHT PAM inactive.
`Cc1n[nH]c(C)c1S(=O)(=O)N1CCCC(C(=O)N2CCN(c3ccc(Cl)cc3)CC2)C1` (centres undefined) gave CHT block -5.22*, H9c2 TAG inh -14.0, beta cell repl 0.4, CHT PAM inactive, CHT block conf inactive and HEK293 CHT ctr inactive.
For CCc1ccc(C(C)NC(=S)NC2CCCCC2)cc1 (centres undefined) the results were CHT block -8.09*, beta cell repl -7.5, CHT PAM inactive, CHT block conf 48.6%* and HEK293 CHT ctr inactive.
CCN(CC(=O)Nc1c(F)cccc1F)C(=O)C1(c2ccccc2)CC1 was read as CHT block inactive, H9c2 TAG inh -10.7, beta cell repl 0.9 and CHT PAM inactive.
For Cc1ccc(CNc2ncc(-c3ccccc3)n2C)o1 the results were CHT block -5.06*, H9c2 TAG inh 7.7, beta cell repl 1.9, CHT PAM inactive, CHT block conf 33.8%* and HEK293 CHT ctr inactive.
For CC(C)CN1CCN(Cc2cccn2-c2ccccn2)CC1CCO (centres undefined) the results were CHT block inactive, H9c2 TAG inh -16.5, beta cell repl -1.9 and CHT PAM inactive.
Screening Cc1ccc(-c2cccc(CN3CCN(C(C)C)C(CCO)C3)c2)o1 (centres undefined) returned CHT block -5.26*, H9c2 TAG inh -21.6, beta cell repl 1.0, CHT PAM inactive, CHT block conf 36.8%* and HEK293 CHT ctr inactive.
CC1CCCCC1NC(=O)C1CCCN(S(=O)(=O)c2ccc(-n3cnnn3)cc2)C1 (centres undefined) was read as CHT block -9.53*, beta cell repl -3.0, CHT PAM inactive, CHT block conf 52.3%* and HEK293 CHT ctr inactive.
For O=C(COC(=O)c1ccc([N+](=O)[O-])o1)Nc1ccc2c(c1)OCO2 the results were H9c2 TAG inh -6.6 and beta cell repl -2.8.
CC(=O)Nc1ccc(NC(=O)C(C)Oc2ccc(Cl)cc2Cl)cc1 (centres undefined) was read as CHT block inactive, beta cell repl -0.2 and CHT PAM inactive.
For CCN(CC)C(=O)Cn1cnc2sc(C(=O)NCCCN3CCOCC3)c(C)c2c1=O the results were CHT block inactive, beta cell repl -0.2 and CHT PAM inactive.
Screening O=C1NC(=O)/C(=C/c2ccc(-c3cc(C(=O)O)ccc3Cl)o2)S1 returned CHT block inactive, beta cell repl -3.5 and CHT PAM inactive.
